Test results: the supplement of paper PMC6555819

Experiments:
Assay in all cases: PBM binding z-score (relative to random genomic background probes); higher = stronger binding; sequences stand for … in GC…GCGATTGACAGCGTAGAATGAAGG
[1] = system: RARb homodimer (NR concentration 270 nM)
How it was run: (§1)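 Custom Agilent 4×180K protein-binding microarrays carried double-stranded probes. Their 34-nt variable regions held direct-repeat seeds, single-nucleotide variants, half-site ablations and random human genomic background sequences. Arrays were incubated 1 h with ligand-free nuclear receptor dimers in PBS pH 7.4, 2% milk, 0.02% Triton X-100, 1 mM DTT, 0.2 mg/mL BSA and 0.4 mg/ml salmon testes DNA. Antibodies against each partner (one per run) detected binding, and scanned fluorescence was regression-normalized. Binding z-scores use random background probes as reference.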

[2] = system: RARg:RXRa (NR concentration 270 nM, RXRa partner concentration 90 nM)
How it was run: as §1

[3] = system: RARg homodimer (NR concentration 270 nM)
How it was run: as §1

[4] = system: RXRa DBDmut IVT, anti-RXR (DBD mutation: RXRa K156A/R161A, NR concentration 90 nM)
How it was run: as §1

[5] = system: RXRa homodimer (NR concentration 180 nM)
How it was run: as §1

[6] = system: THRa:RXRa (NR concentration 90 nM, RXRa partner concentration 90 nM)
How it was run: as §1

[7] = system: THRa homodimer (NR concentration 90 nM)
How it was run: as §1

[8] = system: VDR homodimer (NR concentration 270 nM)
How it was run: as §1

Sequence	PBM binding z-score [1]	PBM binding z-score [2]	PBM binding z-score [3]	PBM binding z-score [4]	PBM binding z-score [5]	PBM binding z-score [6]	PBM binding z-score [7]	PBM binding z-score [8]
GCATATAGGTAATACAAGGTGAAAGTGCGATTGT	0.903	0.659	0.584	0.39	0.992	4.13	1.19	0.133
TCGAATAGGTTACCAATGGGGCATTCAGCTTTCT	1.21	2.11	0.782	1.09	1.39	0.655	-0.381	-0.151
TCTTGTAGATCAATAGAGGTTAAGAATGTGCGCT	1.06	0.814	0.559	0.783	1.38	2.15	-0.391	0.277
TAGCCTAGGTCAGATCGGGCCGGTATACGCTATA	1.98	2.67	3.43	-0.551	0.992	3.11	0.09	-0.328
CCTACTGGGCCACGAAAGGTCATTGAATCAGTGA	4.71	4.78	4.92	0.485	5.26	3.64	0.999	1.9
ATACCAAGGTGATCGTGAGGTGGTTGATACTAAC	0.533	0.588	0.258	-0.212	0.48	1.61	0.979	0.166
CCTATTAGTTGACCGTAAGGGCAACCGAAGCTCG	2.75	1.73	1.51	0.339	0.616	2.29	1.78	1.06
TCATATAGGTAAACAGGTGAAACTCCGTAAGTTA	0.92	0.806	0.575	1.37	1.47	0.984	0.268	0.307
CTACCAAGGTGAACAAGGACGTTGATTACTATTC	0.951	0.848	1.13	0.601	0.715	2.43	1.36	0.537
ATCGAAAGGTCGAAGGTGAATATACCCACCCGAA	2.61	4.63	3.68	1.35	5.69	2.52	0.227	0.834
TCTTGTAGATCAAAGGTTAAGTAAGCCGAAGCCT	1.76	2.18	1.14	0.911	3.27	1.92	-0.293	-0.446
TCTGCTAGGTCAGTTGGTCAGCGAACGAGCTGCC	2.57	2.96	3.87	0.527	0.834	1.21	-0.151	-0.461
TCTTGTAGTTCAGCAGGTTAAGAAAGCTGGCCAA	1.53	1.8	1.25	1.53	1.12	0.683	0.0556	0.942
GCTAGCAGGCCATTTGGGTCACTCAATGACGGGC	2	1.11	1.55	0.0537	0.821	1.94	0.534	0.524
TCAGACAGGTGAAGGTAACACAGGTACGCAGTCG	1.34	0.896	1	1.56	1.54	1.36	0.868	0.48
ACTAGCAGGCCAAGGTTGGGTCACTCAAACAAAG	2.3	1.64	1.36	-0.829	0.638	2.04	0.571	0.0121
GGAACGAGTGCATTCGAGTTGATAGCATGGCGAT	-0.91	-0.352	0.0126	3.87	-0.0218	1.92	-1.23	4.44
TAGCCTAGGTCATATCGGGCCAGTATACGCTATA	2.44	3.33	3.95	1.17	2.49	4.54	0.783	0.939
ACTTACGGGTCAACGAGGTTGTAGCACGCGTATA	3.03	5.34	4.57	2.44	5.59	3.38	0.417	2.86

Sequence	PBM binding z-score [1]	PBM binding z-score [2]	PBM binding z-score [3]	PBM binding z-score [4]	PBM binding z-score [5]	PBM binding z-score [6]	PBM binding z-score [7]	PBM binding z-score [8]
TATCGGAGGACACGAAGGTCAGAGCTTTCCAGAG	3.47	3.17	3.73	0.00455	1.79	2.88	0.977	1.46
ATACCAAGGTGATTGTGAGGTCGTTGATACTAAC	2.03	2.19	1.08	1.27	1.59	3.66	2.94	3.33
TTACCAAAGTGAAGGTCGTTGATCCCTCTGTAGA	0.733	0.112	-0.254	0.0594	0.926	0.74	-0.495	0.739
CCGACTGGGGCATAAGGTTACCATTAGCCAGCCC	1.82	1.34	0.904	-0.204	1.08	1.87	1.37	-0.611
CCTACTGGGCCATTCAGAGGTCATGGATCATATG	4.22	4.63	3.45	0.21	4.21	3.64	1.55	2.09
TCTGGTTGGTCAAAGGTCACACACTCGAAATGCG	4.94	7.36	6.25	1.79	8.3	4.07	2.65	3.34
GGAGCGAGGGCAAGTTGATAGCAGAGTTTGATGG	1.55	1.41	1.95	2.04	0.51	0.876	0.0322	1.48
GCTTGTGGATCAAGGTTAAGAAAGACTAAGCTAA	0.362	0.34	0.12	0.0412	0.848	1.27	-0.23	0.00536
TCTGCTAGGTCAACGATGCTCAGCTAATCTGCTA	2.66	3.76	4.76	0.989	2.18	2.47	0.23	-0.64
GCTGCTAGGTCAACTGATGGTCAGGTAAAGCTCG	3.83	5.13	5.23	1.6	3	3.27	1.76	0.0826
TGAATGAGGTTAAAGATCAAGGAACGTGGCGTCG	0.599	2.57	1.35	1.24	4.06	2.41	0.289	0.251
TCTGGGAGGACACGAAGGTCAGAGCTTTCCAGAG	3.49	3.51	4.11	0.416	2.01	2.9	1.18	1.35
CAGCCTAGGTCAAGGCCAGTATAGGAGGAACGTT	3.01	4.16	4.9	0.701	2.75	2.75	0.86	0.353
TCTTGTAGATCAAGCAGGTTAAAAAAGCCTGAGT	0.112	0.141	-0.124	0.493	0.566	0.589	-0.577	0.272
TCGAGTAGGTTAGTCGGGGGATTCAGCCAACATA	0.341	0.199	0.0266	0.48	0.178	1.25	0.267	0.183
TAGCCTAGGTCATGGGCCAGTAAACCACGCGAAC	2.99	4.38	5.19	0.473	3.77	3.25	1.12	0.514
AATACAGGTTCACTAGGCCAGAGTAGGTACGAAT	1.25	1.84	1.4	4.16	2.15	1.12	0.232	4.64
CCGACTGGGGCGGAAAGGTTACCATACCATCCGG	2.17	1.49	0.882	-1.21	1.76	1	-0.282	-0.201
ATACCAAGGTGATCGTGACGTCGTTGATACTAAC	0.537	0.459	0.417	0.283	0.575	1.05	0.655	-0.00274
